# Screening data: PubChem BioAssay, The Scripps Research Institute Molecular Screening Center
# Hits are enriched below; roughly 2.3% of the tested compounds scored in any of these assays.
# M1 ag parental = counter-screen for M1 agonists: effect in parental CHO-K1 cells. Fluo-8 calcium fluorescence; scaled to maximal ATP response, vehicle zero. activation, % at 3 µM. actives 0.48% (n = 360,000); in the data active = activation above about 15%;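 note: untransfected CHO-K1 host cells lacking M1 receptor as counterscreen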
# CHRM1 antagonist = human M1 muscarinic receptor antagonists, primary screen, CHO-K1 cells, Fluo-8 calcium fluorescence, 1536-well | Muscarinic acetylcholine receptor M1 (Homo sapiens), P11229 | CHO-K1 hM1, ACh EC80 antagonist | inhibition, % at 3 µM | actives 1.3% (n = 360,000);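 active = percent inhibition above its own plate's cutoff, namely the mean of that plate's compound wells plus 3 SD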;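 note: peak over basal fluorescence ratio during 140 s after agonist addition; 0% = ACh EC80 plus DMSO and 100% = DMSO alone without agonist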
# Target sequence (P11229 whole entry, looked up): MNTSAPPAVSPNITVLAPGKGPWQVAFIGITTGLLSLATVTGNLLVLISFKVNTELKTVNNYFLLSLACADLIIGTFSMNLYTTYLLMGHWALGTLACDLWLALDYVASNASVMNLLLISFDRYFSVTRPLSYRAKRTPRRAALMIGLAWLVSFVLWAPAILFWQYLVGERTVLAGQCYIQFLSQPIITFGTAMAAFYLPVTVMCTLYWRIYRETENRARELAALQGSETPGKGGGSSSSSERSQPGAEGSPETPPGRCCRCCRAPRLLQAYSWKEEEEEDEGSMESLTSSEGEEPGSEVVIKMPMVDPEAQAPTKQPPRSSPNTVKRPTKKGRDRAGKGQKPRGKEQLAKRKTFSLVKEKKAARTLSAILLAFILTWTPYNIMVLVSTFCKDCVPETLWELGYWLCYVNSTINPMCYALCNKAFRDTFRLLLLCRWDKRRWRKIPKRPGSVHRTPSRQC
# M1 ag = human M1 muscarinic receptor agonists, primary screen, Fluo-8 calcium fluorescence, CHO-K1 cells, HTS. CHO-K1 hM1, agonist mode; 0% DMSO, 100% acetylcholine EC100. activation, % at 3 µM. actives 0.33% (n = 360,000);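 active = activation above the run's mean compound activation plus 3 SD, cut at about 16% in these data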;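 note: peak over basal fluorescence ratio within a 140 s kinetic read after compound addition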
# M1 PAM = human M1 muscarinic receptor positive allosteric modulators, primary screen, CHO-K1 cells, Fluo-8 calcium fluorescence, 1536-well; actives 0.088% (n = 360,000); activation, % at 3 µM; CHO-K1 hM1, ACh EC20; 0% = ACh EC20, 100% = maximal ACh; Muscarinic acetylcholine receptor M1 (Homo sapiens), P11229; AID 588819, 2011; in the data active = activation above about 19%, passing the limit was not always enough
# M1 PAM parental = nonselective calcium activators in parental CHO-K1 cells, primary screen, counter-screen for M1 PAM project, cell-based, Fluo-8 calcium fluorescence, full deck, 1536-well. ATP EC20; 0% at ATP EC20, 100% at ATP max. activation, % at 3 µM. actives 0.02% (n = 360,000). AID 602247, 2012;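 active = activation above the run cutoff, the mean activation of all test compounds plus 3 SD, cut at about 40% in these data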;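 note: peak over basal fluorescence ratio in a 140 s read after ATP addition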
# CHO-K1 Ca antag = nonselective inhibitor or artifact in parental CHO-K1 cells | ATP-induced calcium, Fluo-8 fluorescence | inhibition, % at 3 µM | actives 0.6% (n = 360,000);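 active = inhibition above a per-plate cutoff, the plate's mean sample inhibition plus 3 SD, cut at about 24% in these data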;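 note: 0% = DMSO plus EC80 ATP and 100% = DMSO alone without ATP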
# * marks the source's active call; other numbers are inactive results.
SMILES,M1 ag parental,CHRM1 antagonist,M1 ag,M1 PAM,M1 PAM parental,CHO-K1 Ca antag
CC(=O)Nc1cccc2c1C(=O)N(c1cccc(C)c1)C2=O,0,2,-2,2,7,2
CN(C)c1cc[n+](Cc2c(Cl)cccc2Cl)cc1,0,80*,-5,-21,19,-9
Cc1ccc(C(=O)NNC(=O)c2ccco2)cc1,1,-4,-3,3,2,-2
CC(=O)c1cc(Cl)ccc1OCc1cccc(S(=O)(=O)N2CCOCC2)c1,16*,31*,3,-16,-4,6
c1ccc(-c2nnc(N3CCN(c4ccccn4)CC3)c3ccccc23)cc1,2,48*,-3,-18,-7,21
COc1cc(C)c2c(c1OC)C(=O)CC2,0,-8,-3,6,12,-10
Cc1ccc(C(=O)CSC2=C(C#N)C(c3ccco3)C3=C(CCCC3=O)N2)cc1 (stereo not drawn),0,-6,-7,1,8,-7
COCCCN1C(=O)C(CC(=O)NCCCN(C)C)CC(C(=O)N2CCOCC2)=C1C (stereo not drawn),0,-20,-3,2,12,-15
NC(=O)CSc1nnc(-c2ccncc2)o1,0,-6,-3,8,22,-2
O=C(COC(=O)c1cc(-c2ccccc2)nc2ccccc12)NCC1CCCO1 (stereo not drawn),1,-3,-5,3,2,-9
CCCC(=O)N(Cc1cc(=O)[nH]c2ccccc12)c1ccc(C)cc1C,1,8,3,-4,-11,-6
CCOC(=O)C1=C(O)/C(=C\c2ccc(CNC(=O)C(=O)Nc3ccccc3)o2)N=C1C,0,19,-2,-7,-9,28*
Cc1cc(=O)[nH]c2nnc(-c3ccc(Cl)cc3)n12,0,-4,-4,4,1,-7
COc1cc(/C=N/NC(=O)c2ccc(CN3C(=O)c4cccc5cccc3c45)cc2)cc(OC)c1O,15*,-1,13,6,3,6
COc1ccc(-c2cc(C(F)(F)F)nc(SCCC(=O)NCc3ccccc3)n2)cc1,-1,-12,-1,9,-6,29*
Cc1cc(C(=O)CN2C(=O)NC(C)(c3ccc(F)c(F)c3)C2=O)c(C)n1C1CC1 (stereo not drawn),12,-7,22*,5,21,-2
O=C(NC(NC(=S)Nc1ccccc1Cl)C(Cl)(Cl)Cl)c1cccc(Cl)c1 (stereo not drawn),14,22,5,-13,-1,24*
COC(=O)C1(c2ccccc2)NC(c2cccs2)C2C(=O)N(c3ccccc3)C(=O)C21 (stereo not drawn),12,-17,41*,14,31,-14
COc1ccc(C(=O)CN2C(=O)NC3(CCCCC3)C2=O)cc1OC,19*,-1,-2,10,-2,13
O=C(Nc1cccc(Cl)c1)OCCOCCOC(=O)Nc1cccc(Cl)c1,1,5,-2,-5,5,-11
C[N+]1(CC(=O)Nc2ccc(F)cc2)CCN(C(=O)c2ccco2)CC1,0,56*,-8,-20,22,-13
CN(C(=O)CN1C(=O)/C(=C/c2ccccc2Cl)SC1=S)C1CCS(=O)(=O)C1 (stereo not drawn),0,4,1,2,10,-10
CC(=O)Nc1ccc(NC(=O)COC(=O)c2cc(S(=O)(=O)N3CCCC3)ccc2O)cc1,0,30*,-1,-15,16,-7
CCOC(=O)C1(CCc2ccccc2)CCN(C(=O)C2CCOCC2)CC1,0,15,-6,-13,-17,25*
Cc1cc2c3c([nH]c2cc1S(=O)(=O)NCc1ccc(CN2CCCCCC2)o1)CCCC3=O,-1,85*,-5,-21,7,-11
SMILES,M1 ag parental,CHRM1 antagonist,M1 ag,M1 PAM,M1 PAM parental,CHO-K1 Ca antag
CC(NC(=O)CN1CCOCC1)c1ccc(F)cc1 (stereo not drawn),0,-14,-3,10,2,-6
CCn1cc(CNCc2cn(C)nc2-c2ccc(C3CCCCC3)cc2)cn1,2,-10,-4,6,16,-7
CC(=O)Nc1ccc(CN2CCCC(C(=O)c3ccc(C(F)(F)F)cc3)C2)cc1 (stereo not drawn),3,51*,-16,-38,18,-15
COc1cc(OC)c(-c2nc3ccccc3s2)cc1OC,0,-3,-4,6,1,-9
COc1ccc(C(=O)/C=C2\C(=O)Nc3ccc(Br)cc32)cc1,4,20,19*,12,9,13
COc1ccccc1C(CNC(=O)COc1cc(C)ccc1Cl)N1CCCC1 (stereo not drawn),1,62*,-7,-26,5,-1
Cc1cc(C)c(S(=O)(=O)Nc2ccccc2-c2ccccc2)c(C)c1,0,-4,-15,-2,44*,-22
CCc1ccccc1-n1c(SCC(=O)N2CCCC2)nnc1-c1ccccn1,1,-7,-2,6,14,-4
CCN(CC)CCOC(=O)C1(c2ccccc2)CCOCC1,0,8,-7,-23,-7,10
O=C(O)c1ccc(CSc2nc3ccc(NC(=O)c4ccccc4C(=O)O)cc3s2)cc1,1,-9,-6,1,1,-2
Cc1nn(C(C)C(=O)NCCCc2ccccc2)c(=O)c2nn(-c3ccccc3)c(C)c12 (stereo not drawn),2,18,-5,-6,-4,-27
COc1cc(/C=C2/S/C(=N/S(=O)(=O)c3ccccc3)NC2=O)c([N+](=O)[O-])cc1OC,1,-10,2,7,1,4
S=c1[nH]c2cc(Br)cnc2[nH]1,1,4,-3,0,-12,26*
CCN(CC(=O)Nc1c(F)cccc1F)C(=O)c1ccc2c(c1)S(=O)(=O)N=C1CCCCCN12,0,5,-3,0,-3,2
COc1ccc(C)cc1S(=O)(=O)NC(C)c1cnn(-c2ccccn2)c1C (stereo not drawn),1,-8,-3,5,21,-13
Cn1ccc2c(-c3cccc4ccccc34)cc3c(c21)C1CCC3C1 (stereo not drawn),0,1,10,17,-9,38*
O=C(Nc1ccccc1Cl)Nc1ccccc1Cl,1,-9,-4,5,22,-10
O=C(Nc1ccccc1)Nc1nnc([C@H]2C[C@H](O)[C@@H](CO)O2)s1,0,-3,-3,1,4,26*
Cc1ccc(NC(=O)C2=CC(c3ccc(C)cc3)=NS(=O)(=O)N2C)cc1,12,36*,4,-23,-8,16
CCNC(=S)NC1CC2CCCC(C1)N2Cc1ccc(C)cc1 (stereo not drawn),1,69*,-8,-29,11,-5
